esBAF inh: SWI/SNF esBAF complex inhibition | 350,000 tested, 2% active | reporter increase, % at 12.5 µM | mouse ES cells, Bmi1-luciferase knock-in reporter, 24 h; 100% = twice the neutral-well signal; in the data active = activation above about 40%;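 also: 0% = median of the plate's neutral control wells and 100% = double that signal; a rise in the Bmi1 reporter signal indicates esBAF inhibition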
Jurkat NFkB inh: inhibitors of the PMA/ionomycin-induced NF-kB reporter in Jurkat cells; PMA/ionomycin-induced NF-kB luciferase reporter, luminescence; 330,000 tested, 0.53% active; inhibition, % at 4 µM; in the data active = inhibition above about 50%
Gli-Sufu block: blocks Gli-Sufu signaling in a luciferase reporter | inhibition, % at 5 µM | Sufu-KO-LIGHT fibroblasts, Gli luciferase reporter luminescence | 340,000 tested, 0.74% active | AID 588413;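 active = inhibition above about 55%, limit read from the data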;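 also: 0% = DMSO-treated cells and 100% = wells with medium but no cells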
697 NFkB inh: inhibitors of the PMA/ionomycin-induced NF-kB reporter in 697 B cells | 697 B-cell NF-kB luciferase reporter, 16 h | inhibition, % at 4 µM | 330,000 tested, 0.33% active; in the data active = inhibition above about 35%
SMARCA2 activ: activators of SMARCA2 function | MG213 cells, MMTV-luciferase reporter, dexamethasone, overnight | activation, % at 9.1 µM | 370,000 tested, 1% active; in the data active = activation above about 7.8%;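 also: 0% = vehicle wells and 100% = reference activator wells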
Gli-Sufu confirm: confirmation of Gli-SUFU pathway antagonists | Sufu-KO-LIGHT cells, Gli luciferase reporter, luminescence | shares compounds with Gli-Sufu block | 2,500 tested, 40% active | AID 602428 | inhibition, % at 5 µM;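 active = mean inhibition at 5 µM reaching about 45%, limit read from the data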;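 also: plate controls were DMSO-treated cells for no effect and wells lacking cells for full effect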
SufuKO cytotox: cytotoxicity counter-screen for Gli-SUFU antagonists; shares compounds with Gli-Sufu block; Sufu-KO-LIGHT cells cytotoxicity, ATP luminescence; cytotoxicity, % at 5 µM; 2,500 tested, 32% active;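 active = mean cytotoxicity at 5 µM above about 25%, limit read from the data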;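 also: cells exposed to compound overnight for roughly 16 to 18 hours; plate controls were DMSO wells with cells for no effect and medium without cells for full effect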
Wnt3a counter: inhibits Wnt3a reporter, counter-screen for Gli-SUFU antagonists; Wnt-LIGHT cells, Wnt3a-driven luciferase reporter, luminescence; inhibition, % at 6.25 µM; shares compounds with Gli-Sufu block; 2,500 tested, 20% active;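 active = mean inhibition above about 25%, limit read from the data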
* marks the source's active call; other numbers are inactive results. Most compounds without a hit are left out; they make up all but 3.3% or so of the library.

CSc1ncccc1C(=O)OCc1ccccc1 was read as esBAF inh inconclusive, Jurkat NFkB inh -41, Gli-Sufu block 4, 697 NFkB inh -25 and SMARCA2 activ 3.
Screening O=Cc1cn(-c2ccccc2)nc1-c1cccnc1 returned esBAF inh 4, Jurkat NFkB inh 1, Gli-Sufu block 54, 697 NFkB inh 4, SMARCA2 activ -3, Gli-Sufu confirm 21, SufuKO cytotox 12 and Wnt3a counter 5.
For O=C(Cn1ccc([N+](=O)[O-])n1)c1ccccc1 the results were Jurkat NFkB inh -17, Gli-Sufu block 51, 697 NFkB inh -14, SMARCA2 activ -1, Gli-Sufu confirm 8, SufuKO cytotox 21 and Wnt3a counter -5.
`CCCCC(=O)Nc1nc2ccc(C(=O)OC)cc2s1` gave Jurkat NFkB inh -25, Gli-Sufu block -56, 697 NFkB inh -75 and SMARCA2 activ 7.
For CCOc1ccc(CN(C)CC(=O)Nc2ccc3c(c2)CCC3)cc1OC the results were Jurkat NFkB inh -5, Gli-Sufu block 53, 697 NFkB inh -2, SMARCA2 activ -5, Gli-Sufu confirm 24, SufuKO cytotox 22 and Wnt3a counter -30.
`CC1CCN(C(=O)C2CCN(C(=O)c3cc4sccc4n3Cc3ccc(F)cc3)CC2)CC1` gave esBAF inh 5, Jurkat NFkB inh 8, Gli-Sufu block -1, 697 NFkB inh -33 and SMARCA2 activ -5.
For Cc1cc(C(=O)Nc2cccc3c2O[C@@H](CN(C)C)[C@H](C)CN([C@H](C)CO)C3=O)n(C)n1 the results were esBAF inh -5.
Screening c1ccc(-c2csc3ncnc(NCC4COc5ccccc5O4)c23)cc1 (stereo not given) returned Gli-Sufu block 84*, SMARCA2 activ -7, Gli-Sufu confirm 88*, SufuKO cytotox 45* and Wnt3a counter 26*.
For CN(CCc1ccccn1)C(=O)CC1C(=O)NCCN1Cc1ccc(-c2ccccc2)cc1 (stereo not given) the results were Jurkat NFkB inh -4, Gli-Sufu block 60*, 697 NFkB inh 7, SMARCA2 activ -3, Gli-Sufu confirm 9, SufuKO cytotox 1 and Wnt3a counter -25.
`CCCC(=O)Nc1ccc2c(c1)OC[C@@H](C)N(CCc1ccccc1)C[C@H](C)[C@@H](OC)CN(C)C2=O` gave esBAF inh -1.
CCCCCCc1cc2cc(C(=O)Nc3ccccc3)c(=O)oc2cc1O was read as Jurkat NFkB inh 28, Gli-Sufu block 73*, 697 NFkB inh -85, SMARCA2 activ 0, Gli-Sufu confirm 64*, SufuKO cytotox 30* and Wnt3a counter 79*.
Screening O=C(c1cccnc1)N1C[C@@H]2[C@H](c3ccccc31)[C@H](CO)N2C(=O)Nc1cccc(F)c1 returned esBAF inh -3.
For CCN(CC)Cc1cc2ccccc2c2c1COC2 the results were esBAF inh -4, Jurkat NFkB inh 15, Gli-Sufu block 94*, 697 NFkB inh 24, SMARCA2 activ 0, Gli-Sufu confirm 13, SufuKO cytotox 8 and Wnt3a counter -16.
For CCCc1nnc(NC(=O)CCC(=O)NCc2ccccc2Cl)s1 the results were esBAF inh -7, Jurkat NFkB inh 2, Gli-Sufu block 55*, 697 NFkB inh -10, SMARCA2 activ 0, Gli-Sufu confirm 9, SufuKO cytotox 15 and Wnt3a counter -14.
Screening Cc1ccsc1C1C(C#N)=C(N)Oc2n[nH]c(C)c21 (stereo not given) returned esBAF inh 3, Jurkat NFkB inh 0, Gli-Sufu block 65*, 697 NFkB inh 20, SMARCA2 activ -1, Gli-Sufu confirm 21, SufuKO cytotox 3 and Wnt3a counter 10.
`O=C(CN1CCSCC1)c1c[nH]c2ccccc12` gave esBAF inh -5, Jurkat NFkB inh -3, Gli-Sufu block 99*, 697 NFkB inh 7, SMARCA2 activ -2, Gli-Sufu confirm 22, SufuKO cytotox 9 and Wnt3a counter -34.
